Records with an inconclusive call do not appear. Calls of active or inactive are those of the source. Unless noted, calls follow the shape of the dose curve; as a rule, active = well fitted curve in the direction sought with a large enough effect in the repeat runs; inconclusive = weak or mixed curves; inactive = no such curve, though single readings can be large; an effect the other way counts as inactive or inconclusive.
How the values were obtained:
[1] = qHTS assay for small molecule agonists of the p53 signaling pathway (AID 651631; calls by dose curve; also: nearly all actives have a fitted effect of over 15% in size; also: potency is read from the fitted curve at half-maximal effect)
How it was run: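 Readout was fluorescence from the LiveBLAzer FRET substrate, applied for 2 h at room temperature after 16 h compound exposure at 37 °C. Cells were the p53RE-bla HCT-116 line, with beta-lactamase driven by p53 response elements.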

[2] = qHTS assay for small molecules that induce genotoxicity in human embryonic kidney cells expressing luciferase-tagged ATAD5 (AID 651632); also: nearly all actives have a fitted effect of over 15% in size
How it was run: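 Reporter cells (HEK293T) express luciferase-tagged ATAD5, a protein that accumulates after DNA damage. Treat 16 hr at 37C/5% CO2, add Amplite, wait 30 min at RT, and read luminescence.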

[3] = qHTS assay for small molecule agonists of the p53 signaling pathway - cell viability (AID 651633; calls by dose curve; also: nearly all actives have a fitted effect of over 30% in size)
How it was run: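 Viability counter-read: CellTiter-Glo luminescence (30 min, room temperature) in the same p53RE-bla plates. These plates had been exposed to compounds for 16 h at 37 C.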

[4] = qHTS assay for small molecules that induce genotoxicity in human embryonic kidney cells expressing luciferase-tagged ATAD5 - cell viability (AID 651634; calls by dose curve; also: nearly all actives have a fitted effect of over 25% in size; also: potency is read from the fitted curve at half-maximal effect)
How it was run: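 Seeding of 2,000 HEK293T ATAD5-luciferase cells per well preceded pin-tool compound transfer. Plates sat 15.5 hr at 37C under 5% CO2, then fluorescence was read after 30 min with CellTiter-Fluor.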

[5] = qHTS assay for small molecule disruptors of the mitochondrial membrane potential - cell viability (AID 720634; calls by dose curve;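 also: human HepG2 liver cancer cells; nearly all actives have a fitted effect of over 20% in size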)
How it was run: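 Measuring cytotoxicity alongside mitochondrial potential, the screen quantified ATP by luminescence in HepG2 cells after 1 hr compound incubation and a 30 min room-temperature CellTiter-Glo step.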

[6] = qHTS assay to test for compound auto fluorescence at 590 nm (red) in HepG2 cells (AID 720674)
How it was run: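 Red autofluorescence (Ex/Em 540/590 nm, Rose Bengal sodium equivalents) was measured in HepG2 cells, 2,000 per well in MEM plus 10% FBS, plated overnight at 37 C. Readings were taken 1 hr after adding 23 nL compound or DMSO, at 37 C and 5% CO2.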

[7] = qHTS assay to test for compound auto fluorescence at 535 nm (green) in HepG2 cells (AID 720675)
[8] = qHTS assay to test for compound auto fluorescence at 460 nm (blue) in HEK293 cells (AID 720678)
How it was run: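 Measured: blue fluorescence (Ex 405/Em 460 nm) of compound-treated HEK293 cells, incubated overnight at 37C with 5% CO2 and scaled to triamterene equivalents.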

[9] = qHTS assay to test for compound auto fluorescence at 590 nm (red) in HEK293 cells (AID 720679)
How it was run: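 Using HEK293 cells at 2,000 per well, the screen added 23 nL of each compound after cell attachment and incubated overnight (37C, 5% CO2). The plate reader then captured red-label fluorescence, Ex/Em 540/590nm.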

[10] = qHTS assay to test for compound auto fluorescence at 535 nm (green) in HEK293 cells (AID 720680)
[11] = qHTS assay to test for compound auto fluorescence at 460 nm (blue) in HEK293 cell free culture (AID 720681)
How it was run: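 Blue fluorescence (Ex 405/Em 460 nm, triamterene-equivalent) was read immediately after pin transfer of compound or DMSO into medium (DMEM, 10% FBS) without cells.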

[12] = qHTS assay to test for compound auto fluorescence at 535 nm (green) in HEK293 cell free culture (AID 720682)
How it was run: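 Compounds were pin-transferred into cell-free DMEM with 10% FBS, and green fluorescence was read at excitation 485 nm and emission 535 nm. Intensities were expressed as fluorescein-equivalent values.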

[13] = qHTS assay to test for compound auto fluorescence at 590 nm (red) in HEK293 cell free culture (AID 720683)
How it was run: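 Red-channel autofluorescence of compounds in culture medium (DMEM, 10% FBS), no cells, measured at 540/590 nm. Rose Bengal sodium is the reference fluorophore for equivalence.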

[14] = qHTS assay to test for compound auto fluorescence at 590 nm (red) in HepG2 cell free culture (AID 720684)
How it was run: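 Plate contents were MEM with 10% FBS plus test compound or DMSO, no cells. Fluorescence was recorded with 540 nm excitation and 590 nm emission.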

[15] = qHTS assay to test for compound auto fluorescence at 460 nm (blue) in HepG2 cell free culture (AID 720685)
How it was run: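 Compound (23 nL) or DMSO pinned into cell-free MEM with 10% FBS; blue fluorescence read at 405/460 nm excitation/emission, expressed as auto-fluorescence equivalency to triamterene.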

[16] = qHTS assay to test for compound auto fluorescence at 535 nm (green) in HepG2 cell free culture (AID 720686)
[17] = qHTS assay to test for compound auto fluorescence at 460 nm (blue) in HepG2 cells (AID 720687)
How it was run: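 Blue-channel autofluorescence (Ex/Em 405/460 nm, triamterene-equivalent) was measured after 1 hr compound exposure at 37 C, 5% CO2. Cells were HepG2, plated overnight at 37 C in MEM plus 10% FBS.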

[18] = target: Glucocorticoid receptor (Homo sapiens) (UniProt P04150); assay: qHTS assay to identify small molecule agonists of the glucocorticoid receptor (GR) signaling pathway (AID 720691; active = well fitted activation curve with a large enough effect in the signal ratio in the repeat runs, not every such curve was filed as active; the % refers to the signal ratio; also: potency is read from the fitted curve at half-maximal effect); conditions: GR-bla HeLa, beta-lactamase reporter ratio, 18 h; activation: at 62.4 µM (top of the series)
How it was run: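 Reporter read-out: fluorescence intensity following 2 h room-temperature LiveBLAzer B/G FRET substrate loading. Prior step: GR-bla HeLa cells held 4 h, then treated 18 h at 37 C.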

[19] = target: Glucocorticoid receptor (Homo sapiens) (UniProt P04150); assay: qHTS assay to identify small molecule antagonists of the glucocorticoid receptor (GR) signaling pathway (AID 720692; active = well fitted inhibition curve with a large enough effect in the signal ratio in the repeat runs, not every such curve was filed as active; the % refers to the signal ratio)
How it was run: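 Dexamethasone (5 nM final) stimulated a stably integrated GRE-beta-lactamase reporter in HeLa cells during 18 h co-incubation with compounds; signal was quantified as fluorescence intensity of B/G FRET substrate after 2 h.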

Measured: Potency

Sequence of Glucocorticoid receptor (Homo sapiens) (P04150 whole entry, looked up): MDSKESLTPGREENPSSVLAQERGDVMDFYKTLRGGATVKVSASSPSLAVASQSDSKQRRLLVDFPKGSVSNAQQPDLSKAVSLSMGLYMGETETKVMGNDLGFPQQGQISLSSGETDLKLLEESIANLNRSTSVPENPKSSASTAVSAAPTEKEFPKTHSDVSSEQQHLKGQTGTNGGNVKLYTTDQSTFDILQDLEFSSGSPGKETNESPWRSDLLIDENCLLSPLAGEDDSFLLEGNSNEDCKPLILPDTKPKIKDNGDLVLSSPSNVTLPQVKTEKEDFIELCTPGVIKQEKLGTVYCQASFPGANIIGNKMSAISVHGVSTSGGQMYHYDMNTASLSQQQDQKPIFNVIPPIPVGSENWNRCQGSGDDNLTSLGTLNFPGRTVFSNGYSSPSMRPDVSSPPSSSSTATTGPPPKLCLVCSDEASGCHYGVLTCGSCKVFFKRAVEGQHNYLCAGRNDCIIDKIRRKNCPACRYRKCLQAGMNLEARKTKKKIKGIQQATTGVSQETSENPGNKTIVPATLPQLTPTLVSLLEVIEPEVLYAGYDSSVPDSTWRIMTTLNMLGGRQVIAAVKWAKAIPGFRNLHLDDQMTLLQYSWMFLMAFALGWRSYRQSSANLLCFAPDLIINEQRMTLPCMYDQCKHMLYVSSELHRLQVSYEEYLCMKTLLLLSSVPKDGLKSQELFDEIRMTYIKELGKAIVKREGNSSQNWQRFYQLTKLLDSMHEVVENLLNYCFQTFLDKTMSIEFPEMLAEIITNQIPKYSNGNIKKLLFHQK

CC(C)[C@H](N)C(=O)OCC(CO)OCn1cnc2c(=O)[nH]c(N)nc21 (stereo partly drawn)
not listed: [19]
inactive: all other assays above

CCC(=O)OCC(=O)[C@@]1(OC(=O)CC)[C@H](C)C[C@H]2[C@H]3[C@H]([C@@H](O)C[C@@]21C)[C@@]1(C)C=CC(=O)C=C1C[C@H]3Cl
active: [18] 20.4 nM
not listed: [19]
inactive: all other assays above

CC[C@H]1NC(=O)[C@@H](NC(=O)c2ncccc2O)[C@@H](C)OC(=O)[C@H](c2ccccc2)NC(=O)[C@@H]2CC(=O)CCN2C(=O)[C@H](Cc2ccccc2)N(C)C(=O)[C@@H]2CCCN2C1=O
not listed: [18] | [19]
inactive: all other assays above

NC(=O)c1ccc[n+]([C@@H]2O[C@H](COP(=O)([O-])OP(=O)(O)OC[C@H]3O[C@@H](n4cnc5c(N)ncnc54)[C@H](O)[C@@H]3O)[C@@H](O)[C@H]2O)c1
not listed: [18] | [19]
inactive: all other assays above

COc1cc(C[C@@H]2NCCc3cc(O)c(O)cc32)cc(OC)c1OC
inactive: all assays above

CCC(C)[C@@H](N)C(=O)O (stereo partly drawn)
inactive: all assays above

C[C@@H](O)[C@H]1C(=O)N2C(C(=O)[O-])=C(SC3Cn4cnc[n+]4C3)[C@H](C)[C@H]12 (stereo partly drawn)
inactive: all assays above

CO[C@@]1(NC(=O)C2SC(=C(C(N)=O)C(=O)O)S2)C(=O)N2C(C(=O)O)=C(CSc3nnnn3C)CS[C@@H]21 (stereo partly drawn)
inactive: all assays above

CC1(C)S[C@@H]2[C@H](NC(=O)C(C(=O)Oc3ccc4c(c3)CCC4)c3ccccc3)C(=O)N2[C@H]1C(=O)O (stereo partly drawn)
inactive: all assays above

NCCCNCCCCNC(=O)C(O)NC(=O)CCCCCCN=C(N)N (stereo not drawn)
inactive: all assays above

COc1ccc(C(=O)Nc2ccccc2CCC2CCCCN2C)cc1 (stereo not drawn)
inactive: all assays above

O=C(OCCO)c1ccccc1O
inactive: all assays above

CC[C@H](CC[C@@H](C)[C@H]1CC[C@H]2[C@@H]3CC=C4C[C@@H](O)CC[C@]4(C)[C@H]3CC[C@]12C)C(C)C
inactive: all assays above

CC(=O)N[C@@H]1C(O[C@H]2O[C@H](C(=O)O)C(O)[C@H](O)[C@H]2O)[C@H](O)[C@@H](CO)O[C@H]1O[C@@H]1C(C(=O)O)O[C@@H](O[C@H]2[C@H](O)[C@@H](CO)OC(O)[C@@H]2NC(C)=O)[C@H](O)[C@H]1O (stereo partly drawn)
inactive: all assays above

COc1cc2[nH]c(C)c(CCN3CCN(c4ccccc4)CC3)c2cc1OC
inactive: all assays above

CNCC(O)c1ccc(OC(=O)C(C)(C)C)c(OC(=O)C(C)(C)C)c1 (stereo not drawn)
inactive: all assays above

COC(=O)CCC(=O)CN
inactive: all assays above

Oc1cc(O)cc(O)c1
not listed: [19]
inactive: all other assays above

C#CCOc1ccc2c(C)cc(=O)oc2c1
inactive: all assays above

CC(=O)Oc1cccc(C(=O)O)c1OC(C)=O
inactive: all assays above

CC[C@@H](C(=O)O)[C@@H]1O[C@@H]([C@@H](C)[C@H](O)[C@H](C)C(=O)[C@H](CC)[C@H]2O[C@]3(C=C[C@@H](O)[C@]4(CC[C@@](C)([C@H]5CC[C@](O)(CC)[C@H](C)O5)O4)O3)[C@H](C)C[C@@H]2C)[C@@H](C)C[C@@H]1C
active: [1] 3760 nM | [4] 1880 nM
not listed: [19]
inactive: all other assays above

CN(C(=O)CO)c1c(I)c(C(=O)NCC(O)CO)c(I)c(C(=O)NCC(O)CO)c1I (stereo not drawn)
inactive: all assays above

C[C@@](Cc1ccc(O)c(O)c1)(NN)C(=O)O
inactive: all assays above

Cc1ccccc1OCC(O)CNCCOc1ccc(C(N)=O)cc1 (stereo not drawn)
inactive: all assays above
